# Assay results from PubChem BioAssay (NCI).
# This is part of a sample that, as a whole, favours compounds with a hit. Of some 83,000 tested, about 20% had one in any assay.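 Results are percent growth after 48 hours of single-concentration exposure. 100 means growth as in untreated cells, lower positive values show inhibition; negative values down to -100 show cell death.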 The source made the active and inactive calls. The calls were made as follows: active = growth percent below 10; inactive = the rest.
# Test system: MDA-MB-435 melanoma
# Assay: NCI-60 one-dose screen, 48 h (100 = growth as untreated, 0 = no growth, -100 = all killed)
# Conditions: 10 µM unless noted
row,Structure (SMILES),growth
1,COC(=O)c1c2c(c(C)[n+]([O-])c1C)C(=O)C(NCc1ccc(Cl)cc1)=CC2=O,9.83% (active)
2,C=C1C(=O)O[C@H]2[C@H]1CC/C(COC(=O)CCSCCC(=O)OC/C1=C/CC[C@@]3(C)O[C@H]3[C@H]3OC(=O)C(=C)[C@@H]3CC1)=C\CC[C@@]1(C)O[C@@H]21,8.02% (active)
3,Cc1c(-n2nnc(-c3nc4ccccc4s3)c2N)c(=O)n(-c2ccccc2)n1C,114% (inactive)
4,O=C(c1cc2ccccc2o1)c1nn(-c2ccccc2)/c(=N/N=Cc2cn(-c3ccccc3)nc2-c2cc3ccccc3oc2=O)s1,81.1% (inactive)
5,C=CCn1c(SCC(=O)NCc2cc(C)c(O)c(C)c2)nc2ccc(Cl)cc2c1=O,107% (inactive)
6,CNC(=O)c1c(NC(=O)c2ccc(C(F)(F)F)cc2)sc2c1CCC(=O)C2,0.84% (active)
7,O=C(Nc1ccc(-c2nc(N3CCOCC3)c3cccn3n2)cc1)Nc1cccnc1,3.87% (active)
8,COc1ccc(/C(C)=C(/c2ccc(OCCCN(C)C)cc2)c2ccc(OC(=O)Cc3ccccc3)cc2)cc1,71.9% (inactive)
9,O=C(NCc1ccccc1)Nc1ccccc1CNc1nc(Nc2ccc(OCCN3CCCC3)cc2)ncc1Cl,82.9% (inactive)
10,CN1C(=O)/C(=C/c2ccc(C(=O)Nc3ncc(Cc4ccc(Cl)cc4)s3)cc2)SC1=S,-32% (active)
11,CCN1C(=O)N(CC)C2C1NN=c1s/c(=C\c3cccc([N+](=O)[O-])c3)c(=O)n12 (centres undefined),-30.4% (active)
12,CCN(CC)CCOc1ccc(C(=C(C)c2ccc(Cl)cc2)c2ccc(OCCN(CC)CC)cc2)cc1,-95.1% (active)
13,C/C(=N\NC(=O)c1ccccc1O)c1cccc(/C(C)=N/NC(=O)c2ccccc2O)n1,40% (inactive)
14,O=[N+]([O-])c1ccc(-c2nc(N3CCOCC3)c3c4c(sc3n2)CCCC4)cc1,99.1% (inactive)
15,O=C(Nn1c2c(sc1=Nc1ccccc1)C(=O)c1ccccc1C2=O)c1cc2ccc1CCc1ccc(cc1)CC2,-72.5% (active)
16,N=C(N)c1ccc(-c2ccc(-c3cc(Cl)cc(Cl)c3)o2)o1,-92.8% (active)
17,O=C(NNc1nccc(Nc2ccc(S(=O)(=O)Nc3ccncc3)cc2)n1)c1ccccc1,105% (inactive)

row,Structure (SMILES),growth
1,O=C1/C(=C/c2cccs2)SC(=S)N1CCCN1CCOCC1,92.1% (inactive)
2,CCN(CC)C(=S)SC(SC(=S)N(CC)CC)C(=O)c1nnn(-c2ccc([N+](=O)[O-])cc2)c1C,101% (inactive)
3,C=C(C)[C@@H]1CC[C@]2(C(=O)O)CC[C@]3(C)[C@H](CC[C@@H]4[C@@]5(C)C[C@@H](Cc6cn(CCO[C@@H]7O[C@H](COC(C)=O)[C@H](OC(C)=O)[C@H](OC(C)=O)[C@H]7OC(C)=O)nn6)[C@H](O)C(C)(C)[C@@H]5CC[C@]43C)[C@@H]12,94.2% (inactive)
4,O=C(Cn1cc(CN2CCCCCC2)nn1)Nc1ccc2c(ccn2Cc2ccccc2)c1,96.6% (inactive)
5,COc1ccc(C(c2cc(OC)c(OC)c(OC)c2)N2CCN(c3ccccc3)CC2)cc1 (centres undefined),9.02% (active)
6,CCN(CC)CCNC(=O)c1cn2ncnc(Oc3ccc(NC(=O)Nc4ccc(Cl)c(C(F)(F)F)c4)c(F)c3)c2c1C,-78.8% (active)
7,Cc1ccc(-n2c(=S)[nH]c3sc4c(c3c2=O)CCC(=O)C4)cc1,-33.3% (active)
8,C/C(Nc1ccc(Cl)c(Cl)c1)=C1\CCOC1=O,82.5% (inactive)
9,COc1cc(-c2cc(-c3cccs3)c(C#N)c(N3CCOCC3)n2)cc(OC)c1OC,92.8% (inactive)
10,CCN1CC(=O)N(/N=C2\C(=O)Nc3ccccc32)C1=S,98.2% (inactive)
11,C=CCn1cc(-c2nc3ccccc3s2)c2cc(-c3ccc4c5c(cccc35)C(=O)N(N)C4=O)ccc21,103% (inactive)
12,N=C(N)c1ccc(-c2ccc(-c3ccc(Cl)cc3)s2)nc1,-15% (active)
13,Cc1cc2c(O)c(-c3cccc(Cl)c3)c3sc(=O)oc3c2cc1C,28.9% (inactive)
14,N#Cc1cccc(NC(=O)c2oc3ccccc3c2-c2cnn(-c3ccccc3)c2)c1,97.9% [50 µM] (inactive)
15,Cc1cc2c(O)c(-c3cc(Cl)ccc3Cl)c3sc(=O)oc3c2cc1C,47.3% (inactive)
16,Cc1ccccc1NC(=O)c1sc2nc(C)c(C(=O)/C=C/c3ccccc3)cc2c1N,-22.7% (active)
17,COc1cc(NC(C)CCCNC(C)C)c2ncccc2c1OC (centres undefined),108% (inactive)
